This is part of a sample that, as a whole, favours compounds with a hit. Of some 83,000 tested, about 20% had one in any assay.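 Note: values are percent growth. 100 is the growth of untreated cells, values between 100 and 0 indicate rising inhibition; between -100 and 0 indicates cell death.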 Unmarked numbers belong to inactive results. The source made the active and inactive calls. The calls were made as follows: active = growth percent below 10; inactive = the rest.

Test in all cases: NCI-60 one-dose screen, 48 h (100 = growth as untreated, 0 = no growth, -100 = all killed)
Conditions in all cases: 10 µM

The subject of test [1] is NCI-H23 lung.
Test [2] relates to NCI-H226 lung.
The subject of test [3] is NCI-H322M lung.
The test system of test [4] is HOP-62 NSCLC.
Test [5] has as its system NCI-H460 lung.
The test system of test [6] is HOP-92 NSCLC.
The subject of test [7] is NCI-H522 lung.
The test system of test [8] is 786-0 renal.
Test [9] relates to COLO 205 colon.
The subject of test [10] is DU-145 prostate.
Test [11] relates to K-562 leukemia.
The subject of test [12] is MALME-3M melanoma.
Test [13] deals with MDA-MB-231 breast.
Test [14] relates to RXF 393 renal.
In test [15] the test system is SF-268 CNS.
The test system of test [16] is SF-295 CNS.
Test [17] has as its system SF-539 CNS.
Test [18] deals with UACC-257 melanoma.
For test [19], the system named is M14 melanoma.

Take `C#CCn1c(-c2cccc(OCCCCl)c2)nc2c1c(=O)n(C)c(=O)n2C`: the growth in test [1] was 79.5%; in test [2], 62.5%; in test [3] it was 92.1%; in test [4] it was 81.4%; in test [5] it was 93.5%; in test [6], 49.9%. Besides, the growth was 52% in test [7]; 86.5% in test [8]; 96.8% in test [9]; 65.5% in test [10]; 12.7% in [11]; 84.4% in [12]. Besides, the growth was 75.2% in [13]; 104% in test [14]; 67.1% in test [15]; 87.3% in [16]; 86% in [17]; 104% in test [18]. The growth in test [19] is 52.8%.

Consider `c1ccc(CNc2nc(Nc3ccc(-c4nc5ccccc5[nH]4)cc3)c3cn[nH]c3n2)cc1`, for which the growth in test [1] is 14.5%; in test [2] it was 39.6%; in test [3], 28.6%; in test [4] it was -17.4% (active); in test [5], 4.06% (active); in [6], 14.7%. Besides, the growth in test [7] is -45.7% (active); in test [8], -78.4% (active); in [9], -60.1% (active); in test [10], 25.5%; in test [11], -17% (active); in [12] it was -23.5% (active). The growth in test [13] was -11.1% (active); in test [14] it was -68.3% (active); in test [15], 22.1%; in test [16], -44.5% (active); in [17], 1.69% (active); in [18], -33.3% (active). The growth in test [19] is -34.6% (active).

As to `O=C(COc1ccc(-c2nc3ccccc3[nH]2)cc1)N=Nc1c(O)[nH]c2ccccc12`, the growth is 106% in [1]; 116% in [2]; 96.1% in test [3]; 105% in [4]; 97.8% in test [5]; 79.8% in test [6]. Further, the growth in [7] was 94%; in test [8], 96.8%; in test [9], 92.4%; in test [10] it was 101%; in test [11], 44.8%; in [12] it was 80.9%. Also, the growth was 84.5% in test [13]; 107% in test [14]; 98.3% in test [15]; 102% in test [16]; 106% in test [17]; 110% in test [18]. In test [19], the growth was 116%.

Turning to `CC[C@@]1(C(N)=O)CC2C=CC1C2` (stereo partly drawn), the growth in [1] was 110%; in test [2], 102%; in test [3], 142%; in [4], 111%; in [5], 122%; in [6] it was 97.2%. For the same compound, the growth was 101% in test [7]; 98.9% in [8]; 114% in test [9]; 113% in [10]; 92.6% in test [11]; 109% in test [13]. The growth in test [14] was 112%; in test [15] it was 119%; in test [16], 110%; in test [17], 111%; in [18] it was 118%; in [19], 102%.

For `CCCc1c(C)nc2scc(-c3ccc(Cl)cc3)n2c1=O`, the growth in test [1] was 100%; in test [2] it was -100% (active); in [3], 102%; in test [4], 88.9%; in test [5], 108%; in [6] it was 92.5%. In addition, the growth in test [7] is 94.3%; in [8], 101%; in [9] it was 103%; in [10], 105%; in test [11], 99.3%; in test [12], 116%. Further, the growth in test [13] was 109%; in test [14] it was 92.7%; in [15], 98.3%; in test [16], 105%; in test [17] it was 101%; in test [18] it was 110%. Moreover, in test [19], the growth is 107%.

As to `Cc1ccc(S(=O)(=O)Nc2cccc3[nH]c(C(F)(F)F)nc23)cc1`, the growth in [1] was 39.5%; in test [2], 68.4%; in [3] it was 36.4%; in test [4], 36.4%; in test [5], 7.86% (active); in test [6], -3.66% (active). Besides, the growth was -6.23% (active) in test [7]; 47.7% in test [8]; -21.6% (active) in [9]; 19% in test [10]; 11.6% in test [11]; 12.7% in test [12]. Besides, the growth is 31.4% in [13]; 3.7% (active) in test [14]; 60% in test [15]; 0.543% (active) in [16]; -11.9% (active) in test [17]; 43.1% in test [18]. The growth in [19] was 15.2%.

For `N=C(N)c1ccc(-c2ccc(-c3cccs3)s2)nc1`, the growth in test [1] was 71.2%; in [2] it was 67.6%; in [3], -13.1% (active); in [4] it was 66.5%; in [5], -22% (active); in test [6], -9.04% (active). Moreover, the growth in test [7] was 72.8%; in [8], 56.2%; in [9], -94% (active); in test [10], 64.4%; in [11], -14.9% (active); in [12], 57.1%. Besides, the growth in test [13] is 8.8% (active); in [14], 30.8%; in test [15], 70.1%; in [16] it was 7.11% (active); in test [17] it was 84.5%; in test [18] it was 63.2%. Also, the growth in [19] was 75%.

Consider `O=C1CC[C@@H](C(=O)N[C@H]2CSSC[C@@H](C(=O)NCCc3ccccc3)NC(=O)[C@H](Cc3ccccc3)NC(=O)[C@@H]3CCCN3C(=O)[C@@H]3CCCN3C2=O)N1`, for which the growth in [1] was 92.7%; in test [2], 87.5%; in [3], 115%; in test [4], 55.1%; in test [5] it was 101%; in test [6], 94.6%. Moreover, the growth was 96.2% in [7]; 99% in test [8]; 119% in test [9]; 110% in [10]; 90.6% in test [11]; 110% in [12]. Also, the growth is 90.1% in [13]; 103% in [14]; 106% in test [15]; 98.8% in test [16]; 94.2% in test [17]; 99.1% in [18].

On to `COc1cc(C2C=C(c3ccc(Cl)cc3)N=C3SC(C)=CN32)cc(OC)c1OC` (stereo not drawn), for which the growth in test [1] is 93.8%; in test [2] it was 96.9%; in test [3], 97.3%; in test [4], 109%; in test [5], 102%; in [6], 95.2%. Also, the growth in test [7] is 69.9%; in [8], 89.5%; in [9], 109%; in test [10] it was 99.9%; in test [11] it was 91.1%; in test [12], 88.7%. Also, the growth was 103% in test [13]; 92.6% in [14]; 104% in [15]; 82.2% in test [16]; 99.1% in test [17]; 101% in [18]. The growth in [19] is 95%.

Turning to `Cc1nn2c(/C=C3/C(=O)Nc4ccc(Cl)cc43)c(-c3ccccc3)nc2s1`, the growth was 51.4% in test [1]; 33.4% in [2]; 12.7% in test [3]; -19.8% (active) in [4]; 25.7% in test [5]; -5.92% (active) in test [6]. Moreover, the growth in [7] was 43.6%; in [8] it was 41.2%; in [9] it was 49.7%; in test [10] it was 31.9%; in [11], 56.7%; in [12], -2.37% (active). Moreover, the growth in [13] is 8.13% (active); in test [14] it was 7.51% (active); in test [15], 30.4%; in test [16], 70.1%; in test [17], 38.1%; in test [18], 62.3%. The growth in [19] was 55.4%.
